Several values for one entry are separate records, joined by “and”; a condition that tells them apart may be missing. Identical values can stand only once. The whole screen tested about 16,000 compounds, of which about 4,000 (25%) were called active. Inconclusive results (about 26%) are left out. Calls follow the shape of the dose curve; as a rule, active = well fitted curve in the direction sought with a large enough effect; inconclusive = small, poorly fitted or top-dose-only effect, or effect the other way; inactive = no such curve, though single readings can be large or run the other way. The list is a sample of the results.
What follows are compounds tested against Cytochrome P450 2C9 (Homo sapiens) (UniProt P11712) (assay: Cytochrome panel assay with activity outcomes). Conditions: recombinant CYP, pro-luciferin dealkylation, luminescence, p450-cyp2c9; series mostly up to 57.1 µM; activity, negative = inhibition: at the top concentration.
Sequence of Cytochrome P450 2C9 (Homo sapiens) (P11712 whole entry, looked up): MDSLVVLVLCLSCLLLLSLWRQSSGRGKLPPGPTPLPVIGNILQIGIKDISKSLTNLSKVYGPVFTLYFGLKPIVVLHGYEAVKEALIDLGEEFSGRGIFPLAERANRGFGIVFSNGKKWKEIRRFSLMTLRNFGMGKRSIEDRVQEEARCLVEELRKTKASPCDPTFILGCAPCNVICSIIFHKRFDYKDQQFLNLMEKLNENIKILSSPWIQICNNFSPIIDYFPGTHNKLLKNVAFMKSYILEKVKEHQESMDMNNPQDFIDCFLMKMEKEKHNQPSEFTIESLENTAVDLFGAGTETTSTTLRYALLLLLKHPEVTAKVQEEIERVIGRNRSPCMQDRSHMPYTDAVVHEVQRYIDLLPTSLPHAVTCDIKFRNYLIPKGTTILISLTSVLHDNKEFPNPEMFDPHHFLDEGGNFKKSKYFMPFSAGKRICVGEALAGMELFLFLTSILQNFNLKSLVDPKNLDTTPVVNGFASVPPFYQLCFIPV
% is scaled to controls: 0 for no effect and ±100 for the full control effect.

SMILES	activity, negative = inhibition	AC50
C=C(C)c1ccccc1 (tested in a mixture with another compound)	-0.349% [at 11.4 µM] (inactive)	–
OCc1cnc[nH]1	18.9% (inactive)	–
COC(=O)C1=Nc2ccccc2/C1=C\c1c(O)n(-c2ccc(OC)cc2)c(=O)[nH]c1=O	–	1.26 µM (active)
Cn1c[n+](C)cc1C(O)c1ccccc1 (stereo not drawn)	-14.7% (inactive)	–
O=C(C[n+]1ccc2ccccc2c1)c1ccc2ccc3ccccc3c2c1	16.4% [at 11.4 µM] (inactive)	–
CN1CC[C@@]2(CCCN(C(=O)c3ccncc3)C2)C1	2.79% (inactive)	–
O=[N+]([O-])c1ccc(S(=O)(=O)Cc2ccccc2)c([N+](=O)[O-])c1	–	3.16 µM (active)
O=C(O)[C@@H]1[C@H](C(=O)O)[C@]2(Cl)C(Cl)=C(Cl)[C@@]1(Cl)C2(Cl)Cl	-24.4% [at 11.4 µM] (inactive)	–
COc1ccc(Cc2nccc3cc(OC)c(OC)cc23)cc1OC	-20.9% [at 25.6 µM] (inactive)	–
O=C(O)/C=C\c1ccc[c]([Sb](=[O])([OH])[OH])c1	12.8% [at 11.4 µM] (inactive)	–
Nc1nc(N)c(N=Nc2ccc([As](=O)(O)O)c(O)c2)c(N)n1	-7.93% [at 11.4 µM] (inactive)	–
c1cc(C2N3CCCN2CC3)ccn1 (stereo not drawn)	9.12% [at 11.4 µM] (inactive)	–
COc1cc2c(cc1OC)[C@@H]1C(=O)c3ccc4c(c3O[C@@H]1CO2)C=CC(C)(C)O4	-28% (inactive)	–
CC[N+](CC)(CC)CCOc1cccc(OCC[N+](CC)(CC)CC)c1OCC[N+](CC)(CC)CC	-12% (inactive)	–
C[N+]1(C)[C@@H]2CC[C@H]1CC(OC(=O)c1c[nH]c3ccccc13)C2 (stereo partly drawn)	-0.446% (inactive)	–
O=C(CCCN1CCC2(CC1)C(=O)N(Cc1cccc(F)c1)CN2c1ccccc1)c1ccc(F)cc1	-6.74% (inactive)	–
COc1cc2c(cc1OC)[C@H](C)NCC2	-6.11% [at 25.6 µM] (inactive)	–
O=C(O)c1ccccc1-c1c2cc(Br)c(=O)cc-2oc2[c]([Hg])c(O)c(Br)cc12	–	0.631 µM (active)
CN(C)CS/C(N)=N/[C@H](O)C(Cl)(Cl)Cl	-28.6% [at 11.4 µM] (inactive)	–
C[C@]12CC[C@H]3c4ccc(O)cc4CC[C@@H]3[C@H]1CC[C@@H]2OP(=O)(O)O	12.3% [at 11.4 µM] (inactive)	–
CC[C@H]1CN2CC[C@@H]1C[C@H]2[C@@H](O)c1ccnc2ccc(OC)cc12	6.12% [at 25.6 µM] (inactive)	–
CCOC(=O)c1cncn1[C@H](C)c1ccccc1	3.2% (inactive)	–
CNC[C@H](O)c1ccc(OC(=O)C(C)(C)C)c(OC(=O)C(C)(C)C)c1	14.3% [at 25.6 µM] (inactive)	–
Nc1nc(N)c(N=Nc2ccc([As](=O)(O)O)cc2)c(=O)[nH]1	3.51% [at 11.4 µM] (inactive)	–

SMILES	activity, negative = inhibition	AC50
CCc1cc2c(nc1CC)CCN(CC/C(C)=N/OC)C2	7.8% [at 11.4 µM] (inactive)	–
COC(=O)c1[nH]c2ccc(Br)cc2c1NC(=O)Oc1ccccc1	–	8.91 µM (active)
COc1cc2c3cc1Oc1c(O)c(OC)cc4c1[C@@H](Cc1ccc(cc1)Oc1cc(ccc1O)C[C@H]3N(C)CC2)N(C)CC4	2.87% [at 11.4 µM] (inactive)	–
O=C(O)Cc1ccc([N+](=O)[O-])cc1[N+](=O)[O-]	11.5% [at 11.4 µM] (inactive)	–
CC(C)CNCCc1ccccn1	-0.994% [at 11.4 µM] (inactive)	–
NC(N)=Nc1ccc2[nH]c3c(c2c1)C[C@]1(O)[C@@H]2Cc4ccc(O)c5c4[C@]1(CCN2CC1CC1)[C@@H]3O5	0.123% (inactive)	–
O=[N+]([O-])c1cc(-c2ccc([As](=O)(O)O)cc2)ccc1[As](=O)(O)O	16.8% [at 11.4 µM] (inactive)	–
Clc1ccc([C@@H](OCCN2CCCCC2)c2ccccc2)cc1	-7.32% [at 25.6 µM] (inactive)	–
CC(=O)OC1=CC2=CC[C@H]3[C@H]4CCC(=O)[C@@]4(C)CC(=O)[C@]3(S)[C@]2(C)CC1	4.96% [at 11.4 µM] (inactive)	–
C(=C/c1ccccc1)/CN1CCN(CCOC(c2ccccc2)c2ccccc2)CC1	–	5.01 µM (active)
Cc1ccc(N(C)C(=O)Oc2cccc3ccc(C)nc23)cc1	–	11.2 µM (active)
CCCCn1c(O)c(C(CC)=Nc2ccc(OC)cc2OC)c(=O)[nH]c1=O	–	14.1 µM (active)
NC[C@@H](O)CSP(=O)(O)O	10.5% [at 11.4 µM] (inactive)	–
O=c1c(O)c(-c2cc(O)c(O)c(O)c2)oc2cc(O)cc(O)c12	–	12.6 µM (active) and 10 µM (active)
O=C(Nc1ccccc1)N1CCCC2(CCN(C(=O)Oc3ccccc3)CC2)C1	-17.9% (inactive)	–
CC12CN3CC(C)(CN(C1)C31CCSCC1)C2=O	-7.66% (inactive)	–
c1cc(CN2CCC3(CCNCC3)CC2)ccn1	4.48% (inactive)	–
COc1ccccc1CN1CCCC2(CCN(C(=O)Oc3ccccc3)CC2)C1	2.58% (inactive)	–
c1ccc(N2CC3(CCNCC3)C2)cc1	-15.5% (inactive)	–
Nc1nc(N)c(Cn2ccnc2)c(=O)[nH]1	-12.8% [at 11.4 µM] (inactive)	–
Clc1cncc(N2CCNCC2)n1	–	2 µM (active)
N[C@@H](CCCCP(=O)(O)O)C(=O)O	5.13% (inactive)	–
NCCCC[C@H](N[C@@H](CCc1ccccc1)C(=O)O)C(=O)N1CCC[C@H]1C(=O)O	-10.5% [at 25.6 µM] (inactive)	–
CN[C@H](Cc1ccccc1)c1cccc(OC)c1O	9.59% [at 11.4 µM] (inactive)	–

SMILES	activity, negative = inhibition	AC50
C[C@@]12CCC(=O)C=C1C=C[C@H]1[C@H]3CC[C@](O)(CCC(=O)O)[C@]3(C)CC[C@@H]12	12.2% [at 25.6 µM] (inactive)	–
CCCN1CC[C@@H]2c3cc(O)ccc3CC[C@H]21	0.289% (inactive)	–
CC(C)[N+](C)(CCC(C(N)=O)(c1ccccc1)c1ccccc1)C(C)C	-15% [at 25.6 µM] (inactive)	–
CN(C)c1ccc(NC(=O)CN2C(=O)CN=C(c3ccccc3)c3ccccc32)cc1	-4.06% (inactive)	–
O[Si@](CCCN1CCCCC1)(c1ccc(F)cc1)C1CCCCC1	-12.9% (inactive)	–
C=CCn1c(O)c(C(CC)=NC2CC2)c(=O)[nH]c1=O	-18.3% (inactive)	–
CC(C)C(=O)CP(=O)(O)O	13.2% [at 11.4 µM] (inactive)	–
Cc1ccc(S(=O)(=O)NCC2CCC(C(=O)N3CCC4(CC3)OCCO4)CC2)cc1 (stereo not drawn)	inactive	–
CC(C)CN1CCCC2(CCN(C(=O)c3ccncc3)CC2)C1	-28.7% (inactive)	–
N#C/C(=C\c1ccc(O)c(O)c1)C(=O)NCCCNC(=O)/C(C#N)=C/c1ccc(O)c(O)c1	8.74% (inactive)	–
COc1ccc2c(c1)C13CCCC[C@@H]1C(C2)N(C)CC3 (stereo partly drawn)	-5.05% [at 25.6 µM] (inactive)	–
CC1=C2C(=O)[C@@H]3[C@@H](CC=C4C[C@@H](O)CC[C@@]43C)[C@H]2CC[C@@]12O[C@H]1C[C@H](C)CN[C@H]1[C@@H]2C	-3.17% [at 11.4 µM] (inactive)	–
O=C(O)CNC(=O)[C@@H](CS)Cc1ccccc1	28.1% (inactive)	–
c1ccc(CN2CCCC3(CCNCC3)C2)cc1	-5.12% (inactive)	–
COc1cc2c3cc1Oc1cc(ccc1O)C[C@@H]1c4c(cc(OC)c(O)c4Oc4cccc(c4)C[C@H]3N(C)CC2)CC[N+]1(C)C	inactive	–
COC(=O)N1CCC2(CCCN(C)C2)CC1	5.87% (inactive)	–
CN(CCc1ccc(Cl)c(Cl)c1)[C@H]1CCCC[C@H]1N1CCCC1	-18.7% (inactive)	–
O=[N+]([O-])c1ccc2nc(N3CCNCC3)ccc2c1	-10.6% (inactive)	–
c1cc(CN2CC3(CCNCC3)C2)ccn1	-21.2% (inactive)	–
CS(=O)(=O)N1CCC2(CC1)CN(Cc1ccncc1)C2	–	39.8 µM (active)
CCCN1CCO[C@@H]2c3cc(O)ccc3OC[C@@H]21	-20.6% (inactive)	–
CCS(=O)(=O)Nc1cccc(C(=C2CCCCC2)c2cnc[nH]2)c1	–	0.631 µM (active)
c1csc(CN2CCC3(CCNCC3)CC2)n1	5.14% (inactive)	–
CC1=C(C)[N+](=O)C2(O)CCCCC2(C)N1[O-] (stereo not drawn)	32.8% (inactive)	–

SMILES	activity, negative = inhibition	AC50
NC(=O)CN1C[C@@H](O)CC1=O	17.9% (inactive)	–
CN1[C@H](CC(=O)c2ccccc2)CCC[C@H]1C[C@H](O)c1ccccc1	-7.25% (inactive)	–
O=C(Nc1ccc(Cl)cc1)Nc1nccs1	–	17.8 µM (active)
CC1=C(O)C(=O)[C@H]2O[C@@H]2C1=O	-9.89% (inactive)	–
O=C(Nc1ccc(C(F)(F)F)cc1)c1cccn(Cc2ccc3c(c2)OC(F)(F)O3)c1=O	–	8.91 µM (active)
NC(=O)c1cc(N2CC2)c([N+](=O)[O-])cc1[N+](=O)[O-]	19.9% (inactive)	–
C[C@H]1C(=O)O[C@@H]2CCN3CC=C(COC(=O)[C@@](C)(O)[C@@]1(C)O)[C@H]23	24.7% [at 25.6 µM] (inactive)	–
CCc1ccccc1NC(=S)NC1CC2CCC(C1)N2Cc1ccco1 (stereo not drawn)	19.7% (inactive)	–
CN1CC[C@@]2(CCCN(C(=O)c3csnn3)C2)C1	-15.5% (inactive)	–
C[C@@H]1O[C@H](OC2[C@@H](O)[C@H](O)C(O)[C@H](O)[C@H]2O)[C@@H](N)C[C@@H]1N=C(N)C(=O)O (stereo partly drawn)	0.868% [at 11.4 µM] (inactive)	–
CCOC(=O)c1c(NC(=O)C(c2ccccc2)c2ccccc2)sc2c1C1CCN2CC1	–	1.58 µM (active)
N#CC(C#N)=Cc1ccc(O)c(O)c1	–	7.94 µM (active)
c1cc(CN2CCCC3(CCNCC3)C2)ccn1	-28.9% (inactive)	–
CCOC(=O)C1=C(C)OC(N)=C(C#N)C12C(=O)N(C)c1ccccc12 (stereo not drawn)	-11.1% (inactive)	–
Cc1sc2c(c1C)C(c1ccc(C(C)(C)C)cc1)=NCC(=O)N2CC(=O)Nc1nccs1	–	12.6 µM (active)
O=C(Oc1ccccc1)N1CCC2(CCN(Cc3ccncc3)CC2)CC1	–	3.98 µM (active)
CNC[C@H](O)c1ccc(O)cc1	-2.51% [at 25.6 µM] (inactive)	–
OC(c1ccccc1)(c1ccccc1)C1CCNCC1	-22.6% [at 25.6 µM] (inactive)	–
N[C@H](CP(=O)(O)O)C(=O)O	1.7% (inactive)	–
C[C@@H]1CC[C@@H]2N(C1)C[C@H]1[C@@](O)([C@H](O)C[C@]3(O)[C@H]4CC[C@H]5[C@]6(O)O[C@]4(C[C@]13O)[C@@]5(C)CC[C@@H]6O)[C@@]2(C)O	-2.76% [at 11.4 µM] (inactive)	–
CCCCn1c(O)c(C=NCCN2CCCCC2)c(=O)[nH]c1=O	-10.3% (inactive)	–

— PubChem BioAssay AID1851 (National Center for Advancing Translational Sciences (NCATS), 2009)
